Experiment [1] in a line: ArunA_NOG_BranchPointsPerNeurite: ArunA Biomedical's Neurite Outgrowth (NOG) Assay for Branch Points Per Neurite (AID 2283759). The gist of the method:
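Automated image analysis traced neurites (processes >10 um) from valid cell bodies after Hoechst and βIII-tubulin staining. hNN cells from H9 embryonic stem cells, 48 h exposure. Fitted bidirectionally against DMSO.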

A short description of experiment [2]: ACEA_AR_agonist_AUC_viability: ACEA Biosciences xCELLigence Real-Time Cell Analysis on Androgen Receptor Agonism for Viability (AID 2283775).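 As to AC50: viability read 80 hours after compound addition.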 The gist of the method: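 Read-out is area under the impedance curve at 80 h post-dose in 22Rv1 cells, with DMSO as baseline and signal loss taken as reduced viability. Compounds ran in duplicate from 100 uM final.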
Experiment [3] is described as follows: ACEA_AR_antagonist_AUC_viability: ACEA Biosciences xCELLigence Real-Time Cell Analysis on Androgen Receptor Antagonism for Viability (AID 2283776).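 Also: area under impedance growth curve at 80 h after dosing as viability; hits lower the growth signal relative to DMSO meaning cytotoxicity.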 The gist of the method:
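22Rv1 human prostate cancer cells were seeded on electrode plates, monitored overnight, then exposed to eight 1:4 dilutions from 100 uM final. Impedance-based growth kinetics at 80 h gave an AUC viability endpoint normalized to DMSO.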

Experiment [4] deals with zebrafish Androgen Receptor (AR), gene 100005148. The experiment can be described thus: ATG_zfAR_XSP1: Attagene TRANS-FACTORIAL Multi-Species (XSP1) HepG2 Assay for zebrafish Androgen Receptor (AR) (AID 2283771). The method, then: ATG_XSP1_multi-species_TRANS is a cell-based, multiplexed assay created by modifying the existing Attagene TRANS-FACTORIAL system to include a panel of nuclear receptors from some or all the following species: human (Homo sapiens), mouse (Mus musculus), frog (Xenopus laevis), zebrafish (Danio rerio), chicken (Gallus gallus), and turtle (Chrysemys picta). The ECOTOX-FACTORIAL format uses HepG2, a human liver cell line, with measurements taken at 24 hours after chemical dosing in a 24-well plate. Xsp1 included 3 nM 6-alpha-fluorotestosterone to partially stimulate the androgen receptor.ATG_zfAR_XSP1 is one of 29 assay components measured or calculated from the ATG_XSP1_multi-species_TRANS assay. It is designed to make measurements of mRNA induction, a form of inducible reporter, as detected with fluorescence intensity signals by Reverse transcription polymerase chain reaction (RT-PCR) and Capillary electrophoresis technology.The assay endpoint ATG_zfAR_XSP1 was analyzed in the positive analysis fitting direction relative to DMSO as the negative control and baseline of activity. Using a type of inducible reporter, measures of mRNA for gain-of-signal activity can be used to understand the reporter gene at the transcription factor-level as they relate to the gene AR. Furthermore, this assay endpoint can be referred to as a primary readout, because this assay has produced multiple assay endpoints where this one serves a reporter gene function. […]
Human liver HepG2 cells are transiently transfected with multiple reporter transcription units (MRTUs) in 6-well plates using FuGene 6 reagent (Roche; 3 ml FuGene/1 mg DNA). […] A major difference between the CIS and TRANS system is that in CIS activities of endogenous TFs are measured, whereas the TRANS assay evaluates changes in activities of exogenous, chimeric NR-Gal4 proteins. […] The fragments were purified using Qiaquick PCR columns (Qiagen), analyzed on an ABI 3130xL genetic analyzer (Applied Biosystems) with peak positions identified by using a set of X-rhodamine (ROX)-labeled MapMarker1000 molecular weight standards (BioVentures). […]

Experiment [5] deals with zebrafish Estrogen Receptor (ESR2B), gene 317733. The experiment can be described thus: ATG_zfER2b_XSP1: Attagene TRANS-FACTORIAL Multi-Species (XSP1) HepG2 Assay for zebrafish Estrogen Receptor (ESR2B) (AID 2283773). An outline of the steps: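 HepG2 cells transiently transfected with GAL4-UAS reporter units for chimeric zebrafish ER2b-Gal4, with 3 nM 6-alpha-fluorotestosterone present; reporter mRNA measured 24 h after dosing by RT-PCR and capillary electrophoresis, gain versus DMSO.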

Experiment [6] relates to frog Estrogen Receptor (ESR2), gene 100174814. The experiment can be described thus: ATG_frER2_XSP1: Attagene TRANS-FACTORIAL Multi-Species (XSP1) HepG2 Assay for frog Estrogen Receptor (ESR2) (AID 2283774). The method, then: ATG_XSP1_multi-species_TRANS is a cell-based, multiplexed assay created by modifying the existing Attagene TRANS-FACTORIAL system to include a panel of nuclear receptors from some or all the following species: human (Homo sapiens), mouse (Mus musculus), frog (Xenopus laevis), zebrafish (Danio rerio), chicken (Gallus gallus), and turtle (Chrysemys picta). The ECOTOX-FACTORIAL format uses HepG2, a human liver cell line, with measurements taken at 24 hours after chemical dosing in a 24-well plate. Xsp1 included 3 nM 6-alpha-fluorotestosterone to partially stimulate the androgen receptor.ATG_frER2_XSP1 is one of 29 assay components measured or calculated from the ATG_XSP1_multi-species_TRANS assay. It is designed to make measurements of mRNA induction, a form of inducible reporter, as detected with fluorescence intensity signals by Reverse transcription polymerase chain reaction (RT-PCR) and Capillary electrophoresis technology.The assay endpoint ATG_frER2_XSP1 was analyzed in the positive analysis fitting direction relative to DMSO as the negative control and baseline of activity. Using a type of inducible reporter, measures of mRNA for gain-of-signal activity can be used to understand the reporter gene at the transcription factor-level as they relate to the gene ER. Furthermore, this assay endpoint can be referred to as a primary readout, because this assay has produced multiple assay endpoints where this one serves a reporter gene function. To generalize the intended target to other relatable targets, this assay endpoint is annotated to the nuclear receptor intended target family, where the subfamily is steroidal.
Human liver HepG2 cells are transiently transfected with multiple reporter transcription units (MRTUs) in 6-well plates using FuGene 6 reagent (Roche; 3 ml FuGene/1 mg DNA). The MRTU constructs are regulated by a cis-regulating element (promoter). […] A major difference between the CIS and TRANS system is that in CIS activities of endogenous TFs are measured, whereas the TRANS assay evaluates changes in activities of exogenous, chimeric NR-Gal4 proteins. […] At the end of 24 hour incubation, total RNA was isolated using TriZol reagent (Invitrogen). The isolated RNA is then reverse-transcribed using oligo(dT) primer and Mo-MLV reverse transcriptase (Invitrogen) with DNAse I (Ambion) treatment for 30 min. The one-tenth of the produced cDNA was amplified by PCR using Taq DNA polymerase (Invitrogen) and two reporter sequence-specific primers. The PCR products were fluorescently labeled by primer extension with 6-arboxyfluorescein (6-FAM) 5'-labeled reporter sequence-specific primer (2 min at 95 C, 20 s at 68 C and 10 min at 72 C) and these products were digested with 5U of HpaI (New England Biolabs) for 2h at 37 C. The fragments were purified using Qiaquick PCR columns (Qiagen), analyzed on an ABI 3130xL genetic analyzer (Applied Biosystems) with peak positions identified by using a set of X-rhodamine (ROX)-labeled MapMarker1000 molecular weight standards (BioVentures). The raw capillary electrophoresis data was processed using Attagraph software (Attagene).

For experiment [7], the target named is Luciferin 4-monooxygenase (Photinus pyralis) (UniProt P08659). The experiment can be described thus: CCTE_Simmons_QuantiLum_inhib_2: CCTE's Firefly Luciferase Inhibition Assay, Simmons Lab (AID 2283767). An outline of the steps:
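Recombinant firefly luciferase (5 ng/well, 200 mM potassium phosphate with 1 mg/ml BSA) was exposed to 8 concentrations from 5 nM to 87.5 uM (final, 0.5% DMSO) for 30 min at 37C in the dark. Loss of luminescence versus DMSO was read after injecting D-luciferin/ATP-analogue reagent.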

Experiment [8] addresses zebrafish Estrogen Receptor (ESR1), esr1 (gene 259252) (UniProt P57717). The experiment can be described thus: ATG_zfER1_XSP1: Attagene TRANS-FACTORIAL Multi-Species (XSP1) HepG2 Assay for zebrafish Estrogen Receptor (ESR1) (AID 2283772). The gist of the method: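 HepG2 cells transiently transfected with a GAL4-UAS reporter and chimeric zebrafish ER-Gal4, dosed 24 h with 3 nM 6-alpha-fluorotestosterone present. Reporter mRNA measured by RT-PCR and capillary electrophoresis; gain of signal versus DMSO.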

Experiment [9] in a line: ArunA_NOG_NeuritesPerNeuron: ArunA Biomedical's Neurite Outgrowth (NOG) Assay for Neurites Per Neuron (AID 2283758). The gist of the method:
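Differentiated human H9-derived neurons exposed to chemicals for 48 h from seeding, then stained with Hoechst and βIII-tubulin/DyLight 488. Automated imaging counted neurites (processes >10 um) per valid neuron; loss of signal versus DMSO scored.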

The test system of experiment [10] is chicken Androgen Receptor (AR), gene 422165. The experiment can be described thus: ATG_chAR_XSP1: Attagene TRANS-FACTORIAL Multi-Species (XSP1) HepG2 Assay for chicken Androgen Receptor (AR) (AID 2283768). An outline of the steps:
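HepG2 cells transiently transfected with multiplexed GAL4-UAS reporter units expressing chimeric chicken AR-Gal4; 3 nM 6-alpha-fluorotestosterone for partial AR stimulation; 24 h after dosing, reporter mRNA by RT-PCR and capillary electrophoresis, gain-of-signal versus DMSO.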

“And” between values parts separate entries of the source, which are not always exact repeats. Identical values can stand only once. Results filed as inconclusive are left out. More than one record can exist for a structure, and the calls need not agree. The source made the active and inactive calls. The calls were made as follows: active = hit-call score of the fitted dose curve at least 0.9, where 1 is the maximum; inconclusive = response in the unintended direction; inactive = score below 0.9.

A word on the AC50: it is the concentration at which the activity in the assay is half-maximal.

Sequence of zebrafish Estrogen Receptor (ESR1), esr1 (gene 259252) (P57717 whole entry, looked up, the tested form may be a part): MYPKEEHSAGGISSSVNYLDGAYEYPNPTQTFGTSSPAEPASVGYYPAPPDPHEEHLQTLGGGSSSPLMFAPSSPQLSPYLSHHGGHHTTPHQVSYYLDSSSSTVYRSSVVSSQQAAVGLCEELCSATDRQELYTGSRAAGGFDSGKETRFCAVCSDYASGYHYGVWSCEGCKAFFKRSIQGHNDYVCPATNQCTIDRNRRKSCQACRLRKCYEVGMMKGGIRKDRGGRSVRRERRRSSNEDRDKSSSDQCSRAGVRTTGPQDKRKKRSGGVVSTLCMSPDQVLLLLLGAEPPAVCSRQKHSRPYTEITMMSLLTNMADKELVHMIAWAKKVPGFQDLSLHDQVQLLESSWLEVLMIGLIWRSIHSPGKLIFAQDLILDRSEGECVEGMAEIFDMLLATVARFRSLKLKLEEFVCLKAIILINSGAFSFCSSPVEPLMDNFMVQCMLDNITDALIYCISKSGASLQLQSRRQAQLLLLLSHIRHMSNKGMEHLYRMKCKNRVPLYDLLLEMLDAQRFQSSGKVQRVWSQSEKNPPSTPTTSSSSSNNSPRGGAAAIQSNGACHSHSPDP
Sequence of Luciferin 4-monooxygenase (Photinus pyralis) (P08659 whole entry, looked up): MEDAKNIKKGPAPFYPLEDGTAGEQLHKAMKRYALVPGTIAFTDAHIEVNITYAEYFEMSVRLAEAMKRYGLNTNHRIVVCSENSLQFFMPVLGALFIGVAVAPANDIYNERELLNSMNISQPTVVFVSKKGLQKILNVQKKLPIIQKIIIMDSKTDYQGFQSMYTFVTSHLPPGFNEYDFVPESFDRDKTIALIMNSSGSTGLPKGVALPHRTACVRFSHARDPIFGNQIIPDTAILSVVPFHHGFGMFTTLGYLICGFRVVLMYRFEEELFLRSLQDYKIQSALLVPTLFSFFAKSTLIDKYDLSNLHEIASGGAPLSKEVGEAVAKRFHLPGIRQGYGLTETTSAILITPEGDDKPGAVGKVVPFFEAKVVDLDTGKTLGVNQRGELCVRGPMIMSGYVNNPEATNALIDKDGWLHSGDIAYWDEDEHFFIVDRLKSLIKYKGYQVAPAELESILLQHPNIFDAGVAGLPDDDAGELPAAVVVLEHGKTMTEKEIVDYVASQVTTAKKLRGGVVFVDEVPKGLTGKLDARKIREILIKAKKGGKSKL

In the case of `CCC(C)Nc1c([N+](=O)[O-])cc(C(C)(C)C)cc1[N+](=O)[O-]` (stereo not given), the call in experiment [1] and in experiment [2] was inactive. Besides, in experiment [3], the concentration at half-maximal activity (AC50) is 36.6 µM (active).

For the compound `O=S1OCC2C(CO1)C1(Cl)C(Cl)=C(Cl)C2(Cl)C1(Cl)Cl` (stereo not given), in experiment [4], the call was inactive. Moreover, the AC50 in experiment [5] is 4.8 µM (active); in [6], 10 µM (active); in [2] it was 23.1 µM (active); in experiment [3] it was 17.2 µM (active).

Consider `COP(=O)(OC)OC=C(Cl)Cl`, for which the result in experiment [7] and in experiment [3] was inactive.

Regarding `CCCN(CCOc1c(Cl)cc(Cl)cc1Cl)C(=O)n1ccnc1`, the compound was called inactive in [7], in experiment [8], in experiment [5] and in experiment [6]. Moreover, the results for the half-maximal activity concentration (AC50) in experiment [2] and in experiment [3] were 37.3 µM (active) and 57.1 µM (active), respectively.

As for `Oc1ccc(Cl)cc1Cc1ccccc1`, the compound was classed as inactive in [7] and in [8]. Besides, the half-maximal activity concentration (AC50) in [5] is 3.36 µM (active); in [6], 2.69 µM (active); in experiment [2], 18.2 µM (active); in [3], 13.8 µM (active).

For the compound `COP(=S)(OC)Oc1ccc(SC)c(C)c1`, the compound was classed as inactive in experiment [7], in experiment [8] and in experiment [2]. Moreover, the concentration at half-maximal activity (AC50) in [5] is 66.9 µM (active); in [6] it was 11.8 µM (active); in experiment [3], 33.5 µM (active).

In the case of `COP(=S)(OC)Oc1ccc([N+](=O)[O-])cc1`, the outcome in [7] and in [3] was inactive.

For `O=S(=O)(O)C(F)(F)C(F)(F)C(F)(F)C(F)(F)C(F)(F)C(F)(F)C(F)(F)C(F)(F)F`, the AC50 in [9] is 1.02 µM (active); in [10] it was 148 µM (active); in experiment [6], 49.8 µM (active); in experiment [2], 50 µM (active); in experiment [3], 31.4 µM (active) and 67.5 µM (active). Besides, the result in experiment [1], in experiment [7], in [5] and in experiment [2] was inactive.

Take `CNC(=O)/C=C(\C)OP(=O)(OC)OC`: the compound was called inactive in [7] and in experiment [3].

For the compound `Oc1cc(Cl)ccc1Oc1ccc(Cl)cc1Cl`, the result in experiment [9], in [1], in experiment [7], in experiment [4] and in [8] was inactive. The results for the AC50 in experiment [6], in experiment [2] and in experiment [3] were 7.05 µM (active), 17.3 µM (active) and 12.9 µM (active), respectively.

As for `CC1(C)C(C=C(Cl)Cl)C1C(=O)OC(C#N)c1ccc(F)c(Oc2ccccc2)c1` (stereo not given), the outcome in [10] and in experiment [4] was inactive. Also, the concentration at half-maximal activity (AC50) in [5] is 35.5 µM (active); in experiment [6], 27 µM (active); in experiment [2] it was 67.2 µM (active); in [3] it was 30.1 µM (active).

The values are drawn from PubChem BioAssay (EPA / NIEHS).
